Several values for one entry are separate records, joined by “and”; a condition that tells them apart may be missing. Equal values may be shown once. Out of some 16,000 compounds screened, about 5,800 (36%) were called active. Not shown: some 23% with an inconclusive outcome. Calls come from the whole dose curve; as a rule, active = well fitted curve in the direction sought with a large enough effect; inconclusive = small, poorly fitted or top-dose-only effect, or effect the other way; inactive = no such curve, though single readings can be large or run the other way. This is one part of the list. A structure can be active in one record and inactive in another.
Biological target: Cytochrome P450 2C19 (Homo sapiens) (UniProt P33261)
Sequence (P33261 whole entry, looked up): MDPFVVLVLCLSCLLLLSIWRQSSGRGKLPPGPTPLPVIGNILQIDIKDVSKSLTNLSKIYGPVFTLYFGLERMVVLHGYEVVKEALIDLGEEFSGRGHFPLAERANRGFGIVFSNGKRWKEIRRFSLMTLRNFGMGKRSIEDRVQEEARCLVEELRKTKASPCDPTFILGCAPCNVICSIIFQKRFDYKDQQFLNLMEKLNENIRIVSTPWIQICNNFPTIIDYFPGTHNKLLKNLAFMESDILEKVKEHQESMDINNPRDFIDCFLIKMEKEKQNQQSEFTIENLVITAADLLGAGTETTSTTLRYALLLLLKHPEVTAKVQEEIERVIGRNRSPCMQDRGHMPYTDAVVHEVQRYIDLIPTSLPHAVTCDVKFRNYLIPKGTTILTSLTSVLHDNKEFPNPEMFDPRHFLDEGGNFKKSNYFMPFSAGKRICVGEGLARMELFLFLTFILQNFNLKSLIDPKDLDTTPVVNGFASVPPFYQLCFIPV
Test: Cytochrome panel assay with activity outcomes
Conditions: recombinant CYP, pro-luciferin dealkylation, luminescence, p450-cyp2c19; series mostly up to 57.1 µM; activity, negative = inhibition: at the top concentration
% is set by controls: 0 for no effect and ±100 for the full control effect.

Compound	activity, negative = inhibition	AC50
CCOP(=O)(OCC)c1nc(/C=C/c2ccccc2)oc1NCc1ccccc1	–	2.24 µM (active)
O=C(Oc1ccc(S(=O)(=O)F)cc1F)c1ccccc1Cl	11.2% [at 11.4 µM] (inactive)	–
CC(=O)N1CCC2(CC1)CC(=O)c1cc(OCC(=O)N3CCN(C)CC3)ccc1O2	–	inactive
O=C(Nc1ccccc1)N1CC2(CCN(C(=O)Oc3ccccc3)CC2)C1	-43.7% (inactive)	–
COc1cccc2c1[C@H](CO)N1[C@H](C#N)[C@@H]3C[C@H](C(=O)O)[C@@H]([C@@H]1C2)N3C	11.2% [at 11.4 µM] (inactive)	–
COC(=O)[C@@H]1[C@@H](O)[C@@]2(O)c3c(OC)cc(OC)cc3O[C@@]2(c2ccc(OC)cc2)[C@H]1c1ccccc1	8.06% [at 11.4 µM] (inactive)	–
C[C@H](CN(C)C)C(C#N)(c1ccccc1)c1ccccc1	31.1% [at 11.4 µM] (inactive)	–
C=CCN1CC[C@]23c4c5ccc(O)c4O[C@@H]2/C(=N/NC(=O)c2ccccc2)CC[C@@]3(O)[C@H]1C5	-19.2% (inactive)	–
CNC(C)Cc1ccccc1Sc1ccc(O)cc1 (centres undefined)	–	10 µM (active)
C=C[C@@H]1CN2CC[C@H]1C[C@H]2[C@H](O)c1ccnc2ccccc12	44.5% [at 11.4 µM] (inactive)	–
COc1ccc2[nH]cc(C3=CCNCC3)c2c1	-31.5% (inactive)	–
CC[C@@](O)(C(=O)O)c1cc2n(c(=O)c1CO)Cc1cc3ccccc3nc1-2	16.3% [at 11.4 µM] (inactive)	–
COc1cc2c(cc1OC)[C@]13CC[N@+]4(C)CC5=CCO[C@H]6CC(=O)N2[C@@H]1[C@@H]6[C@@H]5C[C@]34O	-1.84% [at 11.4 µM] (inactive)	–
COC(=O)N1CCC2(CCN(CC(C)C)CC2)CC1	-27.3% (inactive)	–
O=c1c2ccccc2c2ccccc2c(=O)n1-c1cc2c3ccccc3ccc2c2ccccc12	–	0.158 µM (active)
C[C@@H]1Cc2cc3c(cc2C(c2ccc(N)cc2)=NN1)OCO3	–	2 µM (active)
CSCC[C@@H](N)P(C)(=O)O	29.3% [at 11.4 µM] (inactive)	–
Cc1cc[c]([Sb]2[O][C@H]([C@H](O)[C@H](O)C(=O)O)[C@@H](CO)[O]2)cc1	30.4% [at 11.4 µM] (inactive)	–
CCCN(CCC)CCc1c[nH]c2ccc(C(N)=O)cc12	-15% (inactive)	–
CC[N+](CC)(CCNC(=O)C(=O)NCC[N+](CC)(CC)Cc1ccccc1Cl)Cc1ccccc1Cl	15.6% (inactive)	–
C[C@@]12CC[C@H]3[C@@H](CC[C@@H]4C[C@H]5S[C@H]5C[C@]43C)[C@H]1CC[C@H]2O	–	0.0631 µM (active)
CC[C@@]1(O)C(=O)OCc2c1cc1n(c2=O)Cc2cc3ccccc3nc2-1	–	inactive and 20 µM (active)
NCCP(=O)(O)O	26% [at 11.4 µM] (inactive)	–

Compound	activity, negative = inhibition	AC50
CC(=O)O[C@H]1C[C@@H](O[C@@H]2[C@H](C)O[C@H](O[C@@H]3[C@H](C)O[C@H](O[C@@H]4CC[C@@]5(C)[C@@H](CC[C@]6(C)[C@]5(C)C[C@H](O)[C@]5(C)[C@@H](C7=CC(=O)OC7)CC[C@@]56O)C4)C[C@@H]3O)C[C@@H]2O)O[C@@H](C)[C@H]1O[C@H]1O[C@@H](CO)[C@@H](O)[C@@H](O)[C@@H]1O	15.7% [at 25.6 µM] (inactive)	–
O=S1(=O)N(CCN2CC=C(c3c[nH]c4cc(F)ccc34)CC2)c2cccc3c2N1CCC3	–	6.31 µM (active)
CC(C)[C@@H]1CN[C@H](C(=O)O)[C@@H]1CC(=O)O	-4.7% (inactive)	–
Cc1cc(C(C)(C)C)cc(C)c1CC1=NCCN1	–	inactive
CCCN1CC[C@@H]2c3cc(O)ccc3CC[C@H]21	-19% (inactive)	–
COC(=O)C1=CCCN(C)C1	–	inactive
CC(=O)[C@]1(O)CC[C@@H]2[C@H]3C[C@@H](C)C4=CC(=O)CC[C@@]4(C)[C@H]3[C@@H](O)C[C@]21C	-31.5% [at 11.4 µM] (inactive)	–
C[N+]1(C)C2CC[C@H]1CC(OC(=O)[C@@H](CO)c1ccccc1)C2 (some centres undefined)	14.6% [at 11.4 µM] (inactive)	–
COc1ccc(C[C@@H]2NC[C@H](O)[C@@H]2OC(C)=O)cc1	27.1% [at 25.6 µM] (inactive)	–
NCCSC(c1ccccc1)c1ccccc1	–	1.26 µM (active)
COc1ccc2c(c1OC)C(=O)O[C@H]2[C@H]1c2cc3c(cc2CCN1C)OCO3	–	1.26 µM (active)
OC1(c2ccc(Cl)cc2)CCN(Cc2c[nH]c3ccccc23)CC1	26.2% (inactive)	–
O=C(Oc1ccccc1)N1CCC2(CCCN(C(c3ccccc3)c3ccccc3)C2)CC1	15.4% (inactive)	–
Cc1cc(C)nc(NC2=NCCS2)n1	-7.47% (inactive)	–
c1cc(CCN2CCCCC2)ccn1	9.84% [at 11.4 µM] (inactive)	–
COc1ccc2[nH]c3c(c2c1)CCNC3	0.139% (inactive)	–
COc1ccc(C2SCC(=O)Nc3c2c(C)nn3-c2ccccc2)cc1OC (centres undefined)	–	10 µM (active)
OC(c1ccccc1)(c1ccccc1)C1CCNCC1	–	inactive
COc1cc2ccccc2c2cc([N+](=O)[O-])oc12	-34.1% [at 11.4 µM] (inactive)	–
CC(C)[N+](C)(CCC(C(N)=O)(c1ccccc1)c1ccccc1)C(C)C	-4.45% [at 25.6 µM] (inactive)	–
CN(CCC(=O)O)C1=Nc2ccc(Cl)cc2C(c2ccccc2)=[N+]([O-])C1	-1.35% [at 11.4 µM] (inactive)	–
CC(Oc1ccc(-c2ccccc2)cc1)C(=O)O (centres undefined)	–	28.2 µM (active)
Nc1ccccc1O.O.O=C(O)[C@H]1[O][Sb][O][C@H]1C(=O)O	16.1% [at 11.4 µM] (inactive)	–

Compound	activity, negative = inhibition	AC50
C[N+]1(C)[C@@H]2CC(OC(=O)[C@@H](CO)c3ccccc3)C[C@@H]1[C@H]1O[C@H]12 (some centres undefined)	26.7% [at 11.4 µM] (inactive)	–
NC(=NCCc1ccc(I)cc1)SCCCc1cnc[nH]1	-36.4% (inactive)	–
O=C(NCP(=O)(O)O)c1cccnc1	26.5% [at 11.4 µM] (inactive)	–
Cc1nc(N)sc1CCN	-29.1% (inactive)	–
NC[C@H](O)c1cc(O)c(O)cc1F	15.1% (inactive)	–
CN1[C@@H]2CC[C@H]1CC(O)C2 (some centres undefined)	12.6% [at 25.6 µM] (inactive)	–
Cc1ncc([N+](=O)[O-])n1CCN=[N+]=[N-]	21.1% [at 11.4 µM] (inactive)	–
Cc1ccc(C2(c3ccc(C)c(O)c3C)CCN(C)CC2)c(C)c1O	2.67% [at 11.4 µM] (inactive)	–
CC1(C)[C@@H]2CC[C@]1(C)CN(CCC[N+](C)(C)C)C2	6.07% [at 11.4 µM] (inactive)	–
CNCCc1ccc(O)c(O)c1	-24.1% (inactive)	–
CNCCc1cnc[nH]1	-29.9% (inactive)	–
CS(=O)(=O)O[C@H]1CN2CCC1CC2	20.2% [at 11.4 µM] (inactive)	–
C[C@H](Br)C(=O)N[C@H](CO)C(=O)O	4.64% [at 11.4 µM] (inactive)	–
COc1cc2c3cc1Oc1cc(ccc1O)C[C@@H]1c4c(cc(OC)c(O)c4Oc4cccc(c4)C[C@H]3N(C)CC2)CC[N+]1(C)C	–	inactive
C=C1CC[C@H](O)C/C1=C/C=C1\CCC[C@]2(C)[C@H]1CC[C@H]2[C@@H](C)CCCC(C)C	-6.46% [at 25.6 µM] (inactive)	–
CCCCc1nc2ccccc2c(=O)n1-c1ccc(Cl)cc1[N+](=O)[O-]	18.7% (inactive)	–
Cc1ccccc1-c1nc(CS(=O)CC(=O)N2CCC3(CC2)OCCO3)c(C)o1 (centres undefined)	–	10 µM (active)
CC(N)Cc1ccccc1Sc1ccc(O)cc1 (centres undefined)	–	15.8 µM (active)
O=C(O)C(C(=O)O)P(=S)(S)c1ccccc1 (centres undefined)	23.5% [at 11.4 µM] (inactive)	–
C[N+](C)(C)CCCCCC[N+](C)(C)C	29.6% (inactive)	–
Cc1cc(OCc2ccc([N+](=O)[O-])cc2)c2c3c(c(=O)oc2c1)CCCC3	–	0.708 µM (active)
COc1ccc2c(c1OC)CN1CCc3cc4c(cc3[C@H]1C2)OCO4	–	1.26 µM (active)
CN1C(=O)c2ccccc2Sc2ccc(C(=O)N3CCC4(CC3)OCCO4)cc21	-9.78% (inactive)	–

Compound	activity, negative = inhibition	AC50
C[C@@]12CC[C@H]3[C@@H](CC=C4C[C@H](OS(=O)(=O)O)CC[C@]43C)[C@H]1CCC2=O	-11.8% (inactive)	–
CC(=O)O[C@H]1CC[C@@]2(C)[C@@H](CC[C@H]3[C@H]2CC(=O)[C@@]2(C)[C@@H]3C[C@H]3CC(C)=CC(=O)[C@H]32)C1	-7.79% [at 11.4 µM] (inactive)	–
CCOc1ccc(C2C(C#N)=C(N)Oc3c2c(=O)oc2ccccc32)cc1 (centres undefined)	–	5.62 µM (active)
Cc1c([C@@H](C)[C@H]2NC[C@H](C)C[C@@H]2O)ccc2c1C[C@@H]1[C@H]2CC=C2C[C@@H](O)CC[C@@]21C	26.3% [at 11.4 µM] (inactive)	–
CN1C(=O)C(=Cc2ccc(N3CCCCCC3)o2)C(=O)N(C)C1=S	–	2.24 µM (active)
O=C(O)Cc1cccnc1C(=O)O	-6.16% (inactive)	–
N[C@@H](CCCCP(=O)(O)O)C(=O)O	–	inactive
CC(C)N[C@@H](C)Cc1ccc(I)cc1	14.9% (inactive)	–
CCOC(=O)c1ncn2c1[C@H]1CCCN1C(=O)c1cc(OC)ccc1-2	27.7% (inactive)	–
COc1ccc2c(c[n+](C)c3c4cc5c(cc4ccc23)OCO5)c1OC	–	10 µM (active)
CN1[C@@H]2CC[C@H]1CC(OC(=O)c1cc(Cl)cc(Cl)c1)C2 (some centres undefined)	-36.3% (inactive)	–
COc1ccc2c(c1)C13CCCC[C@@H]1C(C2)N(C)CC3 (some centres undefined)	21.6% [at 25.6 µM] (inactive)	–
CCN1C[C@]2(COC(=O)c3ccccc3N3C(=O)C[C@H](C)C3=O)CC[C@H](OC)[C@@]34[C@@H]5C[C@H]6[C@H](OC)[C@H]5[C@](O)(C[C@@H]6OC)[C@@](O)([C@@H](OC)[C@@H]23)[C@@H]14	3.08% (inactive)	–
N=C(N)c1ccc(-c2ccc(-c3ccc(C(=N)N)cc3)o2)cc1	37% [at 11.4 µM] (inactive)	–
CC[C@]1(c2cccc(O)c2)CCCCN(C)C1	16.1% [at 25.6 µM] (inactive)	–
CCN(CC)CCn1ncc2c(N)ncnc21	-2.72% [at 11.4 µM] (inactive)	–
Cc1cccc([C@H](C)c2cnc[nH]2)c1C	–	5.01 µM (active)
NS(=O)(=O)C[C-]1C=C[CH]([Sb-]([Cl])([Cl])([Cl])([Cl])[Cl])C=C1.c1ccncc1 (centres undefined)	12.8% [at 11.4 µM] (inactive)	–
O=C(C[C@H](c1ccccc1)c1c(O)c2ccccc2oc1=O)c1ccccc1	-17.3% [at 11.4 µM] (inactive)	–
N[C@H](Cc1ccc(N(CCCl)CCCl)cc1)C(=O)O	12.3% (inactive)	–

— PubChem BioAssay AID1851 (National Center for Advancing Translational Sciences (NCATS), 2009)
